Sm TGR block – qHTS Assay for the Inhibitors of Schistosoma Mansoni Peroxiredoxins. 360,000 compounds, 3% hits. Potency, µM (highest dose often 114 µM), for the others: at the highest dose activity change, negative = inhibition, actives largely listed as inhibitors. Schistosoma mansoni thioredoxin glutathione reductase (TGR), Q962Y6. purified TGR, DTNB reduction, TNB absorbance 405 nm. AID 485364, 2010; also: potency is read from the fitted curve at half-maximal effect; % is scaled to controls: 0 for no effect and ±100 for the full control effect; nearly all actives have a fitted effect of over 60% in size
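Kinetic colorimetric format: TGR-catalysed, NADPH-driven DTNB reduction monitored via TNB absorbance. Enzyme dispensed at 20 nM; compound exposure 15 min at room temperature before reaction start.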
NS1 function inh – qHTS Assay for Inhibitors of Influenza NS1 Protein Function; Potency, µM (titrated, usually from 46.1 µM), for inactives: at the top dose activity, positive = more growth; 270,000 compounds, 0.4% hits; AID 2326, 2010; calls by dose curve; also: potency is read from the fitted curve at half-maximal effect; actives are rising curves; nearly all actives have a fitted effect of over 50% in size
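Read-out: OD600 growth recovery of NS1-expressing budding yeast. Cells grown overnight at 30C in -URA glucose medium, washed, resuspended and diluted 1:100 in 2% galactose assay medium, pH 6.0. Same strain lacking NS1 served as positive control.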
Shiga inhibitor – A qHTS for Small Molecule Inhibitors of Shiga Toxin; Vero cells, Shiga toxin protein synthesis inhibition reporter; inhibition, % at 38.7 µM; 290,000 compounds, 9.2% hits; AID 2315, 2010; in the data active = inhibition mostly above about 28%, no sharp cut-off; inactive = mostly below about 43%; also: 0% is about no effect
Pf growth 48h – Primary qHTS for delayed death inhibitors of the malarial parasite plastid, 48 hour incubation; P. falciparum luciferase growth in erythrocytes, 48 h; Potency, µM (top dose mostly 28.7 µM), without a hit: top-dose activity change, negative = inhibition, hits mostly inhibitors; 310,000 compounds, 5.9% hits; also: potency is read from the fitted curve at half-maximal effect; % is scaled to controls: 0 for no effect and ±100 for the full control effect
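Parasite viability was followed by luminescence of a genomically integrated firefly luciferase. Cultures held 0.1% parasitemia at 2% hematocrit (final), incubated under 5% CO2 at 37 C.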
Cycloheximide cs – Cycloheximide Counterscreen for Small Molecule Inhibitors of Shiga Toxin. cell reporter, cycloheximide protein synthesis inhibition counterscreen. max response, %. 300,000 compounds, 12% hits. AID 2314, 2010; in the data active = max response mostly above about 13%, no sharp cut-off; inactive = mostly below about 14%; also: read at 38.3 µM for the half of the compounds with a filed dose; 0% is about no effect
Pf growth 96h – Primary qHTS for delayed death inhibitors of the malarial parasite plastid, 96 hour incubation; P. falciparum luciferase reporter growth, 96 h; Potency, µM (series often up to 28.7 µM), for inactives: at the highest dose activity change, negative = inhibition, usual class: inhibitors; 320,000 compounds, 6.9% hits; AID 504834, 2011; also: potency is read from the fitted curve at half-maximal effect; % is scaled to controls: 0 for no effect and ±100 for the full control effect
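Luminescence readout: decreased luciferase signal marks inhibited growth of reporter-expressing P. falciparum in infected red cells (2% hematocrit, 0.05% parasitemia final), exposed to compound two generations (96 h, 37 C, 5% CO2).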
Active calls of the source: *; i = inactive; ? = inconclusive; . = no result shown; + = active, no number; [ ] = another dose, or the depositor's remark. Most compounds without a hit are left out; they make up all but 21% or so of the library. Unless noted, calls follow the shape of the dose curve; as a rule, active = well fitted curve in the direction sought with a large enough effect; inconclusive = small, poorly fitted or top-dose-only effect, or another doubt; inactive = no such curve, though single readings can be large; an effect the other way counts as inactive or inconclusive.

SMILES	Sm TGR block	NS1 function inh	Shiga inhibitor	Pf growth 48h	Cycloheximide cs	Pf growth 96h
Cc1cccc(NC(=O)C2CCN(C(=O)[C@@H]3Cc4ccccc4CN3)CC2)c1	0%	6%	16	13%	24	17%
O=C(NCc1ccncc1)c1nc(-c2ccc(C(F)(F)F)cc2)no1	.	0%	-6	13%	-5	i
O=S(=O)(Nc1cccc(-c2ccc(N3CCOCC3)nn2)c1)c1ccccc1C(F)(F)F	-9%	.	.	.	.	.
COc1ccc(CNC(=O)c2cc3c(=O)n(Cc4cccs4)ccc3nc2C)cc1	-10%	.	.	.	.	.
COc1cc(/C=C/C(=O)OCC(=O)Nc2ccc(S(=O)(=O)N3CCCC3)cc2)ccc1O	?	15%	16	?	-2	9.3µM*
COC(=O)c1ccc(Cl)c(NC(=O)c2ccc(-c3ccccc3)cc2)c1	-25%	10%	-13	3%	2	-2%
O=C(COC(=O)c1c[nH]c2ccccc12)NC1CCCC1	-12%	.	.	13%	.	11%
CCOc1ccc(Cl)cc1CSc1ncn[nH]1	1%	-20%	-6	?	-4	?
O=C(Nc1ccccn1)c1ccc2c(c1)OCCO2	-3%	.	39	i	26	138%
CC(Oc1ccccc1)C(=O)Nc1nnc(C2CCCCC2)s1 (stereo unspecified)	-7%	-10%	130*	27%	49*	0.0029µM*
Cc1ccc(/C=C2/NC(=O)N(Cc3ccccc3F)C2=O)o1	?	-35%	-1	-2%	5	?
Cc1ccc(-n2c(SCC(=O)Nc3ccc(Cl)cc3)nc(O)cc2=O)cc1	-11%	-16%	17	?	-2	?
O=c1[nH]c(=S)[nH]c(O)c1N=Nc1ccc(SC(F)F)cc1	8%	2%	25	0%	33*	2%
Oc1ccc(Br)cc1C1C=C(c2ccc3c(c2)OCO3)NC(c2cccc(F)c2)N1 (stereo unspecified)	.	.	50	.	34*	.
Cn1c(=O)n(C/C=C/c2ccccc2)c(=O)c2c1nc1n2CCN1c1ccc(Cl)cc1	6%	.	.	.	.	.
O=C(Nc1ccc(Cl)c(S(=O)(=O)N2CCOCC2)c1)c1ccc(OCC2CCCO2)cc1 (stereo unspecified)	-7%	.	2	12µM*	25	4.1µM*
O=C(Nc1cccc(F)c1)c1ccccc1	3%	-116%	79*	47%	38*	169%
O=S(=O)(N/N=C/c1ccccc1OCc1ccc(Cl)cc1)c1ccccc1	6%	-6%	+	-12%	23*	?
Brc1ccc(-c2nnc(SCCC3OCCCO3)o2)cc1	8%	-8%	59*	47%	42*	-17%
O=c1c2cnn(-c3ccccc3)c2nc(-c2cccs2)n1-c1ccc(Cl)cc1	-29%	3%	28	?	-4	?
CCOc1ccc(CN2CCNC(=O)C2CC(=O)O)cc1 (stereo unspecified)	-3%	-2%	-8	43%	-3	30%
O=C1C(Cl)=C(NS(=O)(=O)c2ccc([N+](=O)[O-])cc2)C(=O)c2ccccc21	0.89µM*	1%	-3	?	-1	5.2µM*
CCNC(=O)CC1C(=O)N(c2ccc(F)cc2)C(=O)N1Cc1ccc(OC)c(OC)c1 (stereo unspecified)	-14%	.	.	.	.	.
CCOc1ccc(OCCC(=O)N2CCN(S(=O)(=O)c3ccc(OCC)cc3)CC2)cc1	-19%	-1%	-18	?	-1	?
CCOC(=O)NC(=O)/C(C#N)=N\Nc1ccc(Cl)cc1	4%	-3%	-6	.	-6	?
SMILES	Sm TGR block	NS1 function inh	Shiga inhibitor	Pf growth 48h	Cycloheximide cs	Pf growth 96h
Cc1ccccc1NC(=O)c1ccc(S(=O)(=O)C(F)F)cc1	0%	8%	-3	20%	18*	25%
OCC1(Cc2cccc(Cl)c2)CCCN(Cc2cnn(-c3ccccc3)c2)C1 (stereo unspecified)	7%	3%	-14	8.3µM*	-3	-8%
Cc1ccccc1-c1noc(-c2cccs2)n1	-8%	0%	87*	106%	55*	?
Cc1nc(-c2cccc(NC(=O)Cc3ccccc3)c2)cs1	0%	.	23	18%	32*	17%
O=C(O)c1ccc2c(c1)C(=O)N(NC(=O)c1ccccc1)C2=O	18%	6%	61*	18%	31*	37%
Cc1nn(-c2nc3ccccc3s2)c(N)c1-c1ccc(Cl)cc1	-7%	-16%	54*	37%	33*	.
Cc1ccc(-c2noc(-c3nnn(CC(=O)Nc4cc(Cl)ccc4C)c3N)n2)cc1	2%	.	.	.	.	.
O=C(O)c1ccc(NC(=S)NC(=O)c2cccnc2)cc1	35µM*	12%	29	271%	4	?
c1cc(CNc2ccc(N3CCOCC3)cc2)ccn1	-4%	13%	49*	.	33*	?
O=C(CCC(=O)c1cccs1)Nc1ccc(F)c(F)c1F	-20%	0%	4	.	18	-34%
COc1ccc(CCNC(=O)C(=O)NCC(c2ccc3c(c2)OCO3)N2CCOCC2)cc1 (stereo unspecified)	6%	.	.	.	.	.
CC(=O)Nc1nonc1-c1nnc(SCc2ccc(F)cc2Cl)n1C	1%	.	.	.	.	.
CCN(C(=O)c1cc2cccc(OC)c2oc1=O)C1CCCCC1	-14%	1%	-4	?	-2	1.5µM*
CCC(=O)Nc1ccc2c(c1)ncn2-c1ccccc1OC	0%	-2%	24	-19%	7	?
CCOC(=O)C1(Cc2cccc(Cl)c2)CCCN(C(=O)c2ccco2)C1 (stereo unspecified)	?	10%	64*	-15%	16	?
Cc1ccc2nc(SCc3nc(-c4ccccc4C)no3)[nH]c2c1	1%	.	.	.	.	.
O=C1C2CCN(CC2)C1Cc1ccc(OCc2ccccc2)cc1 (stereo unspecified)	13%	-1%	22	0%	23*	24%
CC(=O)c1cccc(NC(=O)c2nc(-c3ccccc3)n(-c3cccc(Cl)c3)n2)c1	-3%	.	.	.	.	.
Clc1ccccc1Cc1noc(CN2CCSCC2)n1	2%[57.1 µM]	1%	40	0%	12*	9%
CCCCC(=O)NNC(=S)NC(=O)c1ccc([N+](=O)[O-])cc1	?	.	-17	-22%	-1	?
C=CCOC(=O)C1=C[C@@H](c2ccc(Br)cc2)C[C@@H](OCc2ccc(CO)cc2)O1	?	-1%	9	?	-3	15%
O/N=C\c1ccc(-c2ccccc2)o1	2%	-10%	92*	70%	21*	-25%
CC(C(=O)Nc1ccc(C(=O)O)c(O)c1)N1C(=O)/C(=C\c2ccco2)SC1=S (stereo unspecified)	7.1µM*	?	-7	2%	1	-19%
CC1Cc2cc(S(=O)(=O)N3CCN(c4ccccc4F)CC3)ccc2N1C(=O)C1CCC1 (stereo unspecified)	-1%	.	.	.	.	.
Cc1ccc(-c2nn(-c3cc(Cl)ccc3[N+](=O)[O-])c(=O)c3ccccc23)cc1	3%	-3%	-1	?	-2	12µM*
O=C(NCc1ccccc1CN1CCCCC1)c1ccccc1N1CCCC1=O	0%	.	.	-29%	.	-12%

Screening data as filed in PubChem.
